Values without a mark were called inactive.
Each compound was assayed on Vero E6 infected with SARS-CoV-2 (assay: inhibition of SARS-CoV-2 cytopathic effect; higher = more antiviral protection, active = above 15). Details: 8.33 nM; 48 h.

| Structure (SMILES) | inhibition of SARS-CoV-2 cytopathic effect |
| --- | --- |
| Cc1cnc(Nc2ccc(N3CCN(C)CC3)cc2)nc1Nc1cccc(S(=O)(=O)NC(C)(C)C)c1 | -0.73% |
| CC[C@H](C)[C@@H]1NC(=O)[C@H](Cc2ccc(O)cc2)NC(=O)[C@@H](N)CSSC[C@@H](C(=O)N2CCC[C@H]2C(=O)N[C@@H](CC(C)C)C(=O)NCC(N)=O)NC(=O)[C@H](CC(N)=O)NC(=O)[C@H](CCC(N)=O)NC1=O [oxytocin] | 3.79% |
| CCN(C(C)=O)c1cccc(-c2ccnc3c(C#N)cnn23)c1 | -1.57% |
| CC1Sc2c(C(=O)O)c(=O)c3cc(F)c(N4CCNCC4)cc3n21 (stereo not given) [ulifloxacin] | -1.36% |
| COc1cc(OC)c(/C=C/S(=O)(=O)Cc2ccc(OC)c(OP(=O)(O)O)c2)c(OC)c1 [briciclib] | 1.56% |
| Cc1ccc(/C=C2\CNC/C(=C\c3ccc(C)cc3)C2=O)cc1 | -1.97% |
| CC[C@H](C)C[C@H](C)CCCCCCCCC(=O)N[C@H]1C[C@@H](O)[C@@H](NCCN)NC(=O)[C@@H]2[C@@H](O)CCN2C(=O)[C@H]([C@H](O)CCN)NC(=O)[C@H]([C@H](O)[C@@H](O)c2ccc(O)cc2)NC(=O)[C@@H]2C[C@@H](O)CN2C(=O)[C@H]([C@@H](C)O)NC1=O [caspofungin] | 0.765% |
| NC(=O)c1ccccc1O [salicylamide] | 2.62% |
| COc1ccc(-c2nc(C(=O)N3CCN(C)CC3)sc2-c2ccc(OC)cc2)cc1 | -0.77% |
| O=C(NC(=O)c1c(F)cccc1F)Nc1cc(Cl)c(OC(F)(F)C(F)C(F)(F)F)cc1Cl (stereo not given) [lufenuron] | 2.18% |
| Cc1onc(-c2ccccc2)c1-c1ccc(S(N)(=O)=O)cc1 [valdecoxib] | -0.66% |
| O=C(O)CNC(=O)c1ccccc1 [hippuric-acid] | 1.5% |
| CC(=O)c1ccc2c(c1)N(CCCN1CCC(CCO)CC1)c1ccccc1S2 [piperacetazine] | 4.04% |
| Cn1c(=O)c(F)c(Nc2ccc(I)cc2F)c2c(=O)n(C[C@@H](O)CO)cnc21 | -6.23% |
| CC(C)Oc1ccc(-c2nc(-c3cccc4c3CC[C@H]4NCCC(=O)O)no2)cc1C#N | -1.13% |
| CCOc1nc2cccc(C(=O)OC(C)OC(=O)OC3CCCCC3)c2n1Cc1ccc(-c2ccccc2-c2nn[nH]n2)cc1 (stereo not given) [candesartan-cilexetil] | -0.29% |
| CC(C)(C)CC(C)(C)c1ccc(OCCOCC[N+](C)(C)Cc2ccccc2)cc1 [benzethonium] | -10.6% |
| COc1ccc(NC(=O)c2ccc(-c3ccc(-c4noc(C)n4)cc3C)cc2)cc1OCCN(C)C | -0.62% |
| CCCn1cnc2c1c(=O)n(CCCCC(C)=O)c(=O)n2C [propentofylline] | 2.46% |
| Cc1cc(C)c(CNC(=O)c2cc(-c3ccc(CN4CCOCC4)cc3)cc3c2cnn3C2CCCC2)c(=O)[nH]1 | 1.2% |

| Structure (SMILES) | inhibition of SARS-CoV-2 cytopathic effect |
| --- | --- |
| CC(C)CN(C[C@@H](O)[C@H](Cc1ccccc1)NC(=O)O[C@H]1CCOC1)S(=O)(=O)c1ccc(N)cc1 [amprenavir] | 1.43% |
| CN(C)CCCCSC(=N)N | -3.4% |
| Cc1cccc(C)c1NC(=O)c1ccccc1C(=O)O [ftaxilide] | 0.92% |
| O=C(/C=C/c1ccc2c(c1)OCO2)N1CCCCC1 [ilepcimide] | 0.26% |
| Oc1ccc(Nc2nc(-c3ccc(Cl)cc3)cs2)cc1 | 0.67% |
| N#Cc1cc2c(OCC(O)CN3CCN(C(c4ccccc4)c4ccccc4)CC3)cccc2[nH]1 (stereo not given) | -0.23% |
| CC[C@H]1[C@@H](O)[C@@H]2[C@H](CC[C@]3(C)[C@@H]([C@H](C)CCC(=O)O)CC[C@@H]23)[C@@]2(C)CC[C@@H](O)C[C@@H]12 [obeticholic-acid] | 1.41% |
| O=C(COc1ccc(Cl)cc1)N1CCN(Cc2ccc3c(c2)OCO3)CC1 [fipexide] | 0.95% |
| CCC(CC)COC(=O)[C@H](C)N[P@](=O)(OC[C@H]1O[C@@](C#N)(c2ccc3c(N)ncnn23)[C@H](O)[C@@H]1O)Oc1ccccc1 [Remdesivir] | 1.32% |
| N=C(N)NC(=N)Nc1ccccc1 [1-phenylbiguanide] | -0.09% |
| Cc1ccc2c(c1)[C@]13CCCC[C@@H]1[C@H](C2)N(C)CC3 [dimemorfan] | 0.39% |
| Oc1ccc([C@H]2COc3cc(O)ccc3C2)cc1 [equol] | -1.03% |
| Nc1ccc(S(=O)(=O)NC(=O)c2ccccc2)cc1 [sulfabenzamide] | -0.25% |
| NC(=O)N/N=C/c1ccc(Oc2ccc(F)cc2)cc1 | -1.91% |
| CC(=O)N[C@@H](Cc1c[nH]c2ccccc12)C(=O)OCc1cc(C(F)(F)F)cc(C(F)(F)F)c1 | 1.3% |
| COc1cc(OC)nc(O[C@H](C(=O)O)C(OC)(c2ccccc2)c2ccccc2)n1 [darusentan] | -0.2% |
| C[N+](C)(C)CCCCCC[N+](C)(C)C [hexamethonium] | 1.65% |
| COC(=O)C1=C(C#N)NC(C)=C(C(=O)OC(C)C)C1c1cccc([N+](=O)[O-])c1 (stereo not given) [nilvadipine] | -2.45% |
| CC(=O)N(CC(O)CN(C(C)=O)c1c(I)c(C(=O)NCC(O)CO)c(I)c(C(=O)NCC(O)CO)c1I)c1c(I)c(C(=O)NCC(O)CO)c(I)c(C(=O)NCC(O)CO)c1I (stereo not given) [iodixanol] | 3.23% |
| CN(C)CCCNC(=O)c1ccc(-c2cc(O)c3ncccc3c2)cc1 | -0.41% |
